Most compounds without a hit are left out; they make up all but 12% or so of the library.
AmpC detergent: blocks E. coli AmpC beta-lactamase in detergent assay | P00811 | Potency, µM (highest dose often 114 µM), for inactives: at the highest dose activity change, negative = inhibition, actives largely listed as inhibitors | 370,000 tested, 0.041% active | AmpC hydrolysis of nitrocefin, absorbance 480 nm, 0.01% Triton | AID 485294;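 further: 0% = no-compound wells and -100% = no-enzyme wells; nearly all actives have a fitted effect of over 25% in size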
Target sequence (P00811 whole entry, looked up): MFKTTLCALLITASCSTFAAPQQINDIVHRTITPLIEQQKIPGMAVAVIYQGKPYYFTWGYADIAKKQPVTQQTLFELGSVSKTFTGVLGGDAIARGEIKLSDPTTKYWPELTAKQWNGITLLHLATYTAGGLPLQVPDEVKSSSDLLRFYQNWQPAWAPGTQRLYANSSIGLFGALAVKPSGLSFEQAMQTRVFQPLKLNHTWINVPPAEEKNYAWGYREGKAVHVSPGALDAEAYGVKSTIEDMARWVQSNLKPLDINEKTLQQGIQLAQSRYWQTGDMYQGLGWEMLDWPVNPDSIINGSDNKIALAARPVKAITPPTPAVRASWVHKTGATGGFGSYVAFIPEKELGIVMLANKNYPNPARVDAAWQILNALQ
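AmpC (5.3 nM in the dispensed reagent) in 20 mM phosphate pH 7.0 with 0.01% (detergent screen) or 0.0001% Triton X-100 was preincubated with compounds for 15 min at room temperature. Nitrocefin was then added from an 800 uM solution, and hydrolysis was followed at 480 nm.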
Pf growth 96h: inhibits malaria parasite growth, 96 h. P. falciparum luciferase reporter growth, 96 h. Potency, µM (doses to about 28.7 µM), without a hit: top-dose activity change, negative = inhibition, hits mostly inhibitors. 320,000 tested, 6.9% active. AID 504834; further: on the % scale 0 is the no-effect control and ±100 the full control effect
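Delayed-death screen, second-generation endpoint: infected erythrocytes, 2% hematocrit, 0.05% parasitemia final; 96 hours at 37 C, 5% CO2; luciferase detection reagent; luminescence decrease equals reduced growth.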
Pf growth 48h: inhibits P. falciparum growth in the first generation, 48 h | P. falciparum luciferase growth in erythrocytes, 48 h | Potency, µM (top dose mostly 28.7 µM), without a hit: at the top dose activity change, negative = inhibition, hits mostly inhibitors | 310,000 tested, 5.9% active; further: on the % scale 0 is the no-effect control and ±100 the full control effect
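Growth was read as firefly luciferase luminescence after a 48 h, 37 C, 5% CO2 exposure of compounds to reporter-bearing P. falciparum cultures (0.1% parasitemia, 2% hematocrit final) in Albumax-supplemented RPMI 1640.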
Sm TGR block: S. mansoni TGR enzyme inhibition; 360,000 tested, 3% active; Potency, µM (top dose mostly 114 µM), without a hit: top-dose activity change, negative = inhibition, usual class: inhibitors; purified TGR, DTNB reduction, TNB absorbance 405 nm; further: on the % scale 0 is the no-effect control and ±100 the full control effect; nearly all actives have a fitted effect of over 60% in size
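TGR 20 nM + NADPH 100 uM (dispensed conc.), cpd preinc 15 min RT; start with NADPH (500 uM addition) then DTNB (15 mM addition). Kinetic TNB absorbance, 405 nm filter. Four-parameter Hill fit across titration.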
SARS PLP yeast: SARS-CoV PLP inhibition in yeast; S. cerevisiae expressing SARS-CoV PLpro, growth rescue; Potency, µM (titrated, usually from 32.9 µM), for inactives: top-dose activity, positive = growth rescue, usual class: activators; 330,000 tested, 0.19% active; AID 485353; calls by dose curve; further: 0% is about no effect; nearly all actives have a fitted effect of over 55% in size
AmpC no deterg: inhibitors of E. coli AmpC beta-lactamase without detergent | 330,000 tested, 0.52% active | AmpC nitrocefin hydrolysis, absorbance 480 nm, 0.0001% Triton | Potency, µM (top dose mostly 57.1 µM), for the others: at the top dose activity change, negative = inhibition, most hits filed as inhibitors | P00811;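 further: plate controls were no compound for no effect and no enzyme for full effect; nearly all actives have a fitted effect of over 20% in size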
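AmpC (5.3 nM in the dispensed reagent) in 20 mM phosphate pH 7.0 with 0.01% (detergent screen) or 0.0001% Triton X-100 was preincubated with compounds for 15 min at room temperature. Nitrocefin was then added from an 800 uM solution, and hydrolysis was followed at 480 nm.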
* = called active by the depositor; ? = inconclusive; nt = no result shown; ! = repeats disagree; [ ] = remark or other dose. Unless noted, the call rests on the fitted dose curve; in most records, active means well fitted curve in the direction sought with a large enough effect; inconclusive means small, poorly fitted or top-dose-only effect, or another doubt; inactive means no such curve, though single readings can be large; an effect the other way counts as inactive or inconclusive. Potency means the concentration at half of the fitted maximal effect.

SMILES	AmpC detergent	Pf growth 96h	Pf growth 48h	Sm TGR block	SARS PLP yeast	AmpC no deterg
C#CCOCCOCCOCCNc1nc(N2CCN(C(=O)[C@H]([C@@H](C)O)n3cc(CCCCN)nn3)CC2)nc(N2CCN(C(=O)[C@H](CCCCN)n3cc(CC(C)O)nn3)CC2)n1 (some centres not stated)	-0.4%	-9.8%	15.0%	-18.3%	1.8%	221.3%
Cc1ccnc(NC(=S)NC(=O)/C=C/c2ccco2)c1	0.6%	29.9%	135.8%	25.1µM*	?	-43.6%
Cc1ccc(C)c(NC(=O)CCN2CCc3ccccc3C2)c1	-0.2%	0.0%	13.1µM*	nt	0.1%	41.8%
N#Cc1c(N2CCOCC2)nc(N2CCCCC2)c2c1CCN(C1CCCCC1)C2	-9.8%	1.47µM*	nt	-20.7%	-1.6%[6.58 µM]	3.0%
CN(C)CCCN(C(=O)c1ccc2c(c1)OCCO2)c1nc2cc3c(cc2s1)OCO3	-8.4%	?	-12.4%	-18.6%	-4.3%	72.8%
CNC(=S)N/N=C/c1cn(CCOc2ccc(OC)cc2)c2ccccc12	-12.4%	5.86µM*	?	-2.9%	?	-48.0%
CCN(CC)S(=O)(=O)c1ccc(N2CCOCC2)c(NC(=O)C2=COCCO2)c1	1.5%	2.08µM*	3.29µM*	18.9%	-2.2%	63.2%
CS(=O)(=O)c1ccc([C@@H](O)[C@@H](COC(=O)CN)NC(=O)C(Cl)Cl)cc1	nt	1.9µM*	?	nt	nt	nt
COC(=O)c1sc(N)c(C(=O)OC)c1COC(=O)CNS(=O)(=O)c1ccc(C)c(C)c1	-0.2%	?	?	-2.9%	15.1%	0.0%
Cc1cc(C)c2c(n1)sc1c(=O)n(-c3cc(Cl)ccc3C)nnc12	20.4%	nt	nt	-1.4%	nt	nt
CNc1ccc(Br)cc(C(=O)/C=C/c2cccc(OC)c2)c1=O	-1.3%	?	?	3.16µM*	-9.6%	-45.1%
COc1ccc(-c2noc(CCC(=O)NC3CCCCC3)n2)cc1	?	11.7µM*	25.0%	-9.9%	13.2%	7.8%
CC(C)C[C@@H]1NC(=O)N(CCCn2ccnc2)C1=O	4.0%	10.8%	12.4%	8.1%	0.4%	-8.8%
C=CCNc1nc(C)c(CNc2c(C)cc(C)cc2C)nc1C#N	-11.5%	?	?	1.8%	-3.0%	-8.6%
Cc1ccc(Cn2c(=O)n(-c3cccc(C(F)(F)F)c3)c(=O)c3c(C)c(C)sc32)c(C)c1	17.8%	nt	nt	5.8%	nt	nt
O=C(Nc1cc(C(F)(F)F)ccc1N1CCCC1)c1ccc2c(c1)OCO2	6.0%	-3.4%	?	5.0%	-28.4%	-15.1%
CCOC(=O)C1(Cc2ccccc2C)CCCN(Cc2ccc(NC(C)=O)cc2)C1 (configuration not stated)	0.5%	?	5.22µM*	0.0%	0.3%	99.1%
CCOC(=O)C(=CNc1ccc(-c2ccco2)c(Cl)c1)C(=O)OCC	-9.7%	?	?	14.1µM*	-1.1%	24.2%
COC(=O)C1=CN(c2ccc(OC)cc2)C=C(C(=O)OC)C1c1cccc(F)c1	?	-6.2%	?	?	0.4%	0.7%
O=NN1CCN(c2ccncc2S(=O)(=O)N2CCCCC2)CC1	?	-21.8%	-5.8%	4.1%	5.2%	-17.5%
COc1cccc(C2C(C(=O)Nc3cccnc3)=C(C)Nc3nc(SCc4ccccc4)nn32)c1 (configuration not stated)	6.9%	nt	nt	-0.5%	nt	nt
CC(C)c1ccc(NC(=O)CCNS(=O)(=O)c2ccc3c(c2)CCCC(=O)N3)cc1	18.1%	nt	nt	13.3%	nt	nt
COC(=O)C1=NNC2C(=O)N(C3CCCCC3)C(=O)C12 (configuration not stated)	-0.2%	3.29µM*	15.2%	0.6%[57.1 µM]	1.6%	-4.1%
Cc1ccc(C)c(N2CCN(C(=O)c3ccc(-c4nc(COc5ccccc5)c(C)o4)cc3)CC2)c1	2.5%	nt	nt	-8.9%	nt	nt
O=C(Nc1ccc(OCc2cc(=O)n3c4c(sc3n2)CCCC4)cc1)c1ccccc1	5.0%	nt	nt	2.7%	nt	nt
SMILES	AmpC detergent	Pf growth 96h	Pf growth 48h	Sm TGR block	SARS PLP yeast	AmpC no deterg
CCn1ncc(C2=NOC(C(=O)Nc3cc(OC)c(Cl)cc3OC)C2)c1C (configuration not stated)	?	?	9.7%	2.0%	3.4%	-5.6%
Cc1ccc(C(c2nnnn2C2CCCC2)N2CCN3CCCC3C2)cc1 (configuration not stated)	1.4%	8.4%	?	-16.9%	2.3%	43.3%
CN(C)C(CNC(=O)CCc1nc2cc(Cl)ccc2n(Cc2ccccc2)c1=O)c1ccccc1 (configuration not stated)	-9.6%	10.4µM*	9.28µM*	6.2%	2.2%	212.7%
CCCN(CCC)S(=O)(=O)c1ccc(C(=O)OCCN2C(=O)c3cccc4c(N5CCOCC5)ccc(c34)C2=O)cc1	2.0%	?	?	2.1%	5.1%	-12.1%
COc1cc(/C=C/C(=O)O)ccc1OS(=O)(=O)c1c(C)cc(C)cc1C	1.9%	-17.8%	-11.0%	?	-3.1%	-8.1%
O=C(CCN1CCCCC1c1cccnc1)NCc1ccccc1 (configuration not stated)	-12.7%	nt	-10.6%	35.5µM*	4.7%	-8.7%
CCCOC(=O)Nc1nc2ccccc2o1	-14.6%	125.9%	130.0%	-2.1%	-4.4%	-17.5%
Cc1cc(C)nc(N2CCCC(C(=O)Nc3nc4ccc(S(C)(=O)=O)cc4s3)C2)n1 (configuration not stated)	0.6%	nt	7.38µM*	11.7%	-1.4%	59.9%
O.O.O.O.O.O.O.O=S(=O)([O-])[O-].[Co+2]	nt	1.69µM*	6.75µM*	nt	nt	nt
CC(C)CNS(=O)(=O)c1ccc(CCC(=O)Nc2ccc3c(c2)OCO3)cc1	?	4.15µM*	-6.6%	2.7%	3.0%	-26.3%
Cc1cccc(C(=O)Nc2nnc(S(=O)(=O)N3c4ccccc4CC3C)s2)c1 (configuration not stated)	-4.6%	nt	nt	-4.7%	nt	nt
CC(C)Oc1cccc(C(=O)C2CCCN(S(C)(=O)=O)C2)c1 (configuration not stated)	-1.6%	3.7µM*	43.6%	0.8%	-0.1%	23.2%
CCn1c(COc2ccc(Cl)cc2)nnc1SCC(=O)Nc1ccc2c(c1)OCO2	2.2%	10.4µM*	10.2%	-0.6%	0.8%	-9.1%
C/C(=N\NC(=S)NC(C)C)c1ccccc1	?	-55.3%	?	0.398µM*	-3.0%	-15.8%
CCc1ccc(NC(=S)N(CCN(C)C)C(C)c2ccncc2)cc1 (configuration not stated)	2.8%	?	9.9%	2.6%	0.1%	20.4%
